High-throughput results (PubChem BioAssay)
Compounds with a hit are over-represented: about 2.4% of the library has one in this group of screens.
Pol iota inh: qHTS for Inhibitors of Polymerase Iota; DNA polymerase iota (Homo sapiens), Q9UNA4; Pol iota fluorescent replication assay, 10 min; Potency, µM (highest dose often 115 µM), usual class: inhibitors; 390,000 compounds, 1% hits; AID 588590, 2011
Target sequence (Q9UNA4 whole entry, looked up): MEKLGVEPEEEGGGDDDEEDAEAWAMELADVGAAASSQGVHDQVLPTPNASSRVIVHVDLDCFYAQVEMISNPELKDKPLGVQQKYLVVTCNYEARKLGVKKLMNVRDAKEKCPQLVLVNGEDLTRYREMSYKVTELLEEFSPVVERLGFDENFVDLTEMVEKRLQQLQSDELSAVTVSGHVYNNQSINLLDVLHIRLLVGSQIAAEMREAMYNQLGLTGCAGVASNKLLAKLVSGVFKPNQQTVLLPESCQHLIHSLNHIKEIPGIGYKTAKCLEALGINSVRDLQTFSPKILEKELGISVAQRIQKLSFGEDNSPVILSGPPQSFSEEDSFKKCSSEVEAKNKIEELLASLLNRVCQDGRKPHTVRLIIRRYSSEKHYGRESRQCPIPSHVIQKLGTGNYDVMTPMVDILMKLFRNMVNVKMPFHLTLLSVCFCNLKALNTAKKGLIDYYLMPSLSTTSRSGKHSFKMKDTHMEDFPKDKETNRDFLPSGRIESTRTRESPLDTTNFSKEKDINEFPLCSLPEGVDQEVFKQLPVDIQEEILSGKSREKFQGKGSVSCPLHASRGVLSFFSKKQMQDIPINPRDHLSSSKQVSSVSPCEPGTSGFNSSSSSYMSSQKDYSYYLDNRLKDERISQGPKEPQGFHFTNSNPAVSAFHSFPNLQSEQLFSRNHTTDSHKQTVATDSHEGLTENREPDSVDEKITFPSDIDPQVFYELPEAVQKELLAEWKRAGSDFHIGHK
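Fluorescent replication assay read twice, at 0 min and 10 min after adding 50 nM (final) substrate. Enzyme (10 nM) and compounds were first incubated 15 min at room temperature; enzyme-free buffer wells were negative controls.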
Pol kappa inh: qHTS for Inhibitors of Polymerase Kappa; DNA polymerase kappa (Homo sapiens), Q9UBT6; purified Pol kappa, fluorescent DNA synthesis assay, 10 min; Potency, µM (titrated, usually from 107 µM), actives largely listed as inhibitors; 400,000 compounds, 0.53% hits; AID 588579, 2011
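Activity was followed as the change in fluorescence between reads at 0 and 10 min after starting the reaction with 50 nM substrate. Beforehand, 10 nM polymerase had been preincubated with compound for 15 min at room temperature.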
POLB inh: qHTS Assay for Inhibitors of DNA Polymerase Beta. AID 485314, 2010. Potency, µM (series often up to 114 µM), most hits filed as inhibitors. Pol beta primer extension/strand displacement, fluorescence kinetic. 340,000 compounds, 1.3% hits. P06746
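Enzyme-only controls used 10 nM Pol beta; buffer lacking enzyme served as negative control. Compound preincubated 15 min, then 50 nM substrate added; 0 and 10 min reads at room temperature.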
WRN helicase inh: qHTS for Inhibitors of WRN Helicase; Bifunctional 3'-5' exonuclease/ATP-dependent helicase WRN (Homo sapiens), Q14191; WRN helicase unwinding, fluorescent forked duplex, kinetic; Potency, µM (titrated, usually from 114 µM), usual class: inhibitors; 360,000 compounds, 0.46% hits; AID 651768, 2012; also: nearly all actives have a fitted effect of over 55% in size
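Enzyme (20 nM final) and test compound sit together 15 min at room temperature before substrate addition. Substrate is a single-forked duplex oligonucleotide (100 nM) labelled with fluorophore and quencher, with 2 mM ATP; helicase unwinding raises red fluorescence, read kinetically.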
FEN1 inh: qHTS Assay for the Inhibitors of Human Flap endonuclease 1 (FEN1); P39748; Recombinant FEN1 flap cleavage, fluorescence, 15 min; Potency, µM (titrated, usually from 114 µM), most hits filed as inhibitors; 390,000 compounds, 0.35% hits; also: nearly all actives have a fitted effect of over 65% in size
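Concentration–response screening of FEN1 (10 nM): 15 min compound preincubation at room temperature, reaction started with 50 nM substrate and read at 0 and 15 min. Corrected, normalized data were fitted by a four-parameter Hill equation.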
Pol eta inh: qHTS for Inhibitors of Polymerase Eta. AID 588591, 2011. recombinant Pol eta, fluorescent DNA replication assay. 390,000 compounds, 1.2% hits. Potency, µM (top dose mostly 114 µM), most hits filed as inhibitors
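Fluorescent replication assay: 50 nM final substrate added after a 15 min room-temperature compound preincubation with 10 nM enzyme. Signal taken at 0 min and again at 10 min.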
Hits are given with their value; - = inactive; ? = inconclusive; . = not tested or not shown; [ ] = remark or other dose. Calls follow the shape of the dose curve; as a rule, active = well fitted curve in the direction sought with a large enough effect; inconclusive = small, poorly fitted or top-dose-only effect, or another doubt; inactive = no such curve, though single readings can be large; an effect the other way counts as inactive or inconclusive.

SMILES | Pol iota inh | Pol kappa inh | POLB inh | WRN helicase inh | FEN1 inh | Pol eta inh
Cc1ccc(C(=O)c2cn(Cc3ccc(F)cc3)c3nc(C)ccc3c2=O)cc1 | 79µM | - | - | . | - | -
Cc1ccc(S(=O)(=O)N2CCN(c3nc(-c4ccc(CN5CCOCC5)s4)nc4ccccc34)CC2)cc1 | - | - | . | . | - | .
Cc1nnc(SCc2nc(-c3ccc(Cl)cc3)no2)n1-c1ccc(F)cc1 | - | - | - | . | - | -
Cc1cc(C)c2oc(-c3ccc(C)c(NC(=S)NC(=O)c4cccs4)c3)nc2c1 | - | - | - | - | - | -
O=S(=O)(Cc1ccccc1)N1CCN(c2nc(-c3cccs3)nc3ccccc23)CC1 | - | - | . | . | - | .
O=C(NNC(=O)c1ccc(-c2ccccc2)cc1)c1ccccc1 | 79.4µM | - | - | -[11.6 µM] | - | ?
O=c1cc(NCc2ccco2)[nH]c(=O)n1-c1ccc(Br)cc1 | 50µM | ? | - | -[11.6 µM] | - | ?
O=C(COc1ccccc1)Nc1sc2c(c1C(=O)Nc1ccccc1)CCCCC2 | ? | ? | 18µM | . | - | 79µM
O=C(N/N=C/c1cccnc1)c1cccc(Cl)c1 | - | - | - | - | - | -
CCCCNC(=S)N1CCN(C(c2ccccc2)c2ccccc2)CC1 | - | - | - | - | - | -
CSc1ccc(-c2sc(Nc3ccccc3)n[n+]2-c2ccccc2)cc1 | ? | - | ? | - | 22µM | -
Nc1ccc2c(O)cc(S(=O)(=O)O)cc2c1 | 8.9µM | 14µM | . | ? | 8.9µM | 5.6µM
CCCCCCC[n+]1ccc(/C=C/c2c(C)[nH]c3ccccc23)cc1 | - | - | . | . | ? | .
Cn1cccc1/C=C1\SC(=S)N(CC(=O)O)C1=O | - | - | - | - | - | -
CCc1ccc(Cn2c(CNS(=O)(=O)c3ccc(Cl)s3)nc3cccnc32)cc1 | - | - | - | . | - | -
O=S(=O)(O)c1cccc2c(N=Nc3ccc(O)c4ncccc34)cccc12 | ? | - | ? | 22µM | ? | 3.2µM
Cc1[nH]n(-c2ccc(Br)cc2)c(=O)c1C=Nc1ccc(S(=O)(=O)Nc2nccs2)cc1 | ? | - | ? | - | - | 44.7µM
CC(C)n1c(=S)[nH]c2c1c(=O)[nH]c(=O)n2C | - | - | - | 89µM | - | -
CC(C)=NNc1cc([N+](=O)[O-])cc2c1C(=O)N(C)S2=O (stereo unspecified) | - | - | - | - | - | -
C#CCNC(=O)C1=C[C@H](c2ccc3c(c2)OCO3)C[C@H](OCCCCO)O1 | 35µM | - | . | - | - | 50µM
COc1ccc(/C=C(\C)C(=O)NO)cc1 | - | - | . | . | - | .
O=C(COC(=O)CSc1ccc([N+](=O)[O-])cc1)NCCc1ccccc1 | - | - | . | - | - | -
COc1ccc(SCC(Cc2ccccc2)N2CCN(CCc3ccccc3)CCC2=O)cc1 (stereo unspecified) | - | - | . | . | - | .
CCNc1ccccc1CP(=O)(c1ccccc1)c1ccccc1O (stereo unspecified) | 14µM | - | 50µM | ? | - | -
O=S(=O)(N/N=C\c1ccccc1O)c1ccc(Cl)cc1 | - | - | - | - | - | -
SMILES | Pol iota inh | Pol kappa inh | POLB inh | WRN helicase inh | FEN1 inh | Pol eta inh
Cc1ccc(C(=O)Oc2cc(-c3ccc4c(c3)OCO4)cc(=O)c3c(C)oc(C)c23)cc1 | ? | - | - | . | - | 79µM
C=C1C(=O)OC(CCCCCCCC)C1C(=O)O (stereo unspecified) | . | - | . | . | . | .
Cc1cccc(CN2CC34C=CC(CC3S2(=O)=O)O4)c1 (stereo unspecified) | - | - | . | . | - | .
Cn1c2ccccc2c(=O)c2ccc(Cl)cc21 | . | . | . | - | . | -
COc1cc(O)cc(OC)c1OC | . | - | . | . | . | .
Nc1nc(SCC(=O)Nc2ccc(OC(F)(F)F)cc2)[nH]c(=O)c1NC(=O)c1ccc(Br)o1 | - | - | 40µM | - | - | ?
CC(/C=C\c1ccccc1)=C/C(=O)O | - | - | - | - | - | -
CCOc1ccc(S(=O)(=O)N(CC(=O)N/N=C/c2ccc(-c3ccc([N+](=O)[O-])cc3)o2)c2ccccc2)cc1 | ? | ? | 7.1µM | - | - | 3.2µM
NC(=O)C1CN(S(=O)(=O)c2ccc(Cl)cc2F)c2ccccc2O1 (stereo unspecified) | - | - | 63µM | - | - | -
COc1cccc(Cn2cccc(NC(=O)Nc3ccccc3C)c2=O)c1 | 13µM | - | - | -[11.6 µM] | - | -
Cc1ccc2nc(-c3cccc(N)c3)[nH]c2c1 | - | - | - | - | - | -
COc1ccccc1NC(=O)C1=C(C)Nc2ncnn2C1c1cccn1C (stereo unspecified) | - | - | - | . | - | -
O=C1N/C(=N\S(=O)(=O)Cc2ccccc2)S/C1=C/c1cccc([N+](=O)[O-])c1 | ? | - | - | -[11.6 µM] | - | 50µM
COc1cccc(C(c2c(C)[nH]n(-c3ccccc3)c2=O)c2c(C)[nH]n(-c3ccccc3)c2=O)c1O | 1µM | - | - | -[11.6 µM] | - | -
Cc1cc(C)n2[nH]c(=O)c(N=Nc3cccc(Cl)c3)c2n1 | - | - | - | - | - | -
CCSC(=O)N1CCN(/[N+]([O-])=N/Oc2ccc([N+](=O)[O-])cc2[N+](=O)[O-])CC1 | ? | - | . | . | - | .
O=C(NCCCO)Nc1ccc2nc(-c3ccco3)c(-c3ccco3)nc2c1 | . | . | 1.8µM | . | . | .
